Assay [1] in a line: qHTS assay for small molecule antagonists of the retinoid-related orphan receptor gamma (ROR-gamma) signaling pathway - cell viability counter screen (AID 720652; active means well fitted curve in the direction sought with a large enough effect in the repeat runs; an effect the other way counts as inactive or inconclusive;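 further: CHO reporter cells with doxycycline-induced ROR-gamma expression; compound exposure lasted 16 hr before ATP read; on the % scale 0 is the no-effect control and ±100 the full control effect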). The procedure, abridged: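 CHO RORE-LUC/TET-ROR line, 1,000 cells/well, 37 C 5% CO2 5 hr; cpd or DMSO + doxycycline induction, 16 hr. CellTiter-Glo, 30 min RT, luminescence = ATP content.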
A short description of assay [2]: qHTS assay for small molecule agonists of the antioxidant response element (ARE) signaling pathway measured by Nrf2-dependant transcriptional activity - cell viability counter screen (AID 720653; active means well fitted curve in the direction sought with a large enough effect in the repeat runs; an effect the other way counts as inactive or inconclusive; further: on the % scale 0 is the no-effect control and ±100 the full control effect). Conditions: ARE-bla HepG2 viability, CellTiter-Glo ATP luminescence, 16 h; max response: stronger effect = lower value. The gist of the method:
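ARE-bla HepG2 cells (2,000/well) rested 5 hrs at 37C/5% CO2, then exposed to compounds in DMSO for 16 hrs. Viability was read in the same wells as intracellular ATP by luminescence, 30 min at room temperature after reagent addition.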
(In qHTS, concentration-response curves come from the screen itself.)

The target in assay [3] is T1, Hexokinase-4 (Homo sapiens) + Glucokinase regulatory protein (Homo sapiens) (UniProt P35557+Q14397). Kind of assay: qHTS assay for inhibitors of recombinant human GCK-GKRP interaction: Diaphorase-coupled assay (AID 743205; active means well fitted curve in the direction sought with a large enough effect; an effect the other way counts as inactive or inconclusive). The procedure, abridged:
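Compounds pre-incubated 20 min with substrate, then 10 nM GST-GCK with 10 nM FLAG-GKRP added. GCK activity coupled via G6PDH and diaphorase to resorufin (5 mM glucose, 0.4 mM ATP, 0.15 mM NADP+, pH 7.6), read kinetically over 30 minutes at Ex 525/Em 590 nm.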

Assay [4] concerns the target T1, Hexokinase-4 (Homo sapiens) + Glucokinase regulatory protein (Homo sapiens). Kind of assay: qHTS assay for inhibitors of recombinant human GCK-GKRP interaction: ADP-Glo assay (AID 743206; active means well fitted curve in the direction sought with a large enough effect; an effect the other way counts as inactive or inconclusive;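 further: plate controls were DMSO plus enzyme for no effect and no enzyme for full effect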). The gist of the method:
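Pin-transferred compounds meet a 15 nM GST-GCK/15 nM FLAG-GKRP/2 uM S6P mix (dispense concentrations). ATP is then added to 0.4 mM final with 5 mM glucose, and the reaction runs 60 min at room temperature. ADP is quantified luminescently.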

For assay [5] the target is unchanged. As to the kind of experiment: qHTS assay for inhibitors of recombinant human GCK-GKRP interaction: HTRF assay (AID 743207; active means well fitted curve in the direction sought with a large enough effect; an effect the other way counts as inactive or inconclusive;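 further: 0% = DMSO with GCK present and -100% = DMSO wells lacking GCK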). The gist of the method:
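HTRF binding of 5 nM GST-GCK and 5 nM FLAG-GKRP with 2 uM S6P in pH 7.1 Hepes buffer (MgCl2, KCl, DTT, Tween 20, BSA). Anti-FLAG XL665 and anti-GST donor added, 60 min at room temperature; 665/615 nm read, normalized to with- and without-GCK controls.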

Assay [6] is described as follows: qHTS assay for cell viability of HEK293 cells (AID 743288; active means well fitted curve in the direction sought with a large enough effect; an effect the other way counts as inactive or inconclusive; further: on the % scale 0 is the no-effect control and ±100 the full control effect; nearly all actives have a fitted effect of over 50% in size). As to conditions: ATP luminescence (CellTiter-Glo), 18 h; max response: stronger effect = lower value. The gist of the method: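 Steps: plate 2,000 parental HEK293 cells per well; incubate ≥5 h, 37 C; add compounds in DMSO; incubate 18 h, 37 C; add CellTiter-Glo; wait 30 min at room temperature; read luminescence.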

The nature of assay [7]: qHTS assay for cell viability of the p53RE-bla HCT-116 cell line (AID 743292; active means well fitted curve in the direction sought with a large enough effect; an effect the other way counts as inactive or inconclusive; further: on the % scale 0 is the no-effect control and ±100 the full control effect; nearly all actives have a fitted effect of over 55% in size). The procedure, abridged: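 ATP-based luminescent viability (CellTiter-Glo, 30 min RT) after 16 h compound treatment at 37 C of p53RE-bla HCT-116 cells, seeded at 4,000 cells/well and rested 5 h before dosing.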
A short description of assay [8]: qHTS profiling of the MIPE4 collection as inhibitors of Plasmodium falciparum (3D7) proliferation (AID 743344).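 Further: scaled between DMSO vehicle wells and 0.29 µM artemisinin as full inhibition.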 As to conditions: P. falciparum 3D7 in erythrocytes, SYBR Green DNA fluorescence, 72 h; at 28.5 µM (top of the series) unless noted. The gist of the method: (§1)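 Parasite DNA was quantified by SYBR Green I fluorescence (ex 485, em 535 nm) after overnight lysis in saponin/Triton buffer at room temperature. Cultures at 0.3% parasitemia and 2.5% hematocrit were first exposed to compound for 72 h at 37 C; signals were normalised to artemisinin (0.29 uM) and vehicle wells.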

Assay [9] is described as follows: qHTS profiling of the MIPE4 collection as inhibitors of Plasmodium falciparum (DD2) proliferation (AID 743345). Conditions: P. falciparum Dd2 in erythrocytes, SYBR Green DNA, 72 h; at 28.5 µM (top of the series) unless noted. The gist of the method:
as §1

Assay [10] is described as follows: qHTS profiling of the MIPE4 collection as inhibitors of Plasmodium falciparum (DD2) proliferation (Rep 2) (AID 743346). As to conditions: P. falciparum Dd2 in erythrocytes, SYBR Green DNA, 72 h; at 28.5 µM (top of the series) unless noted. The gist of the method: as §1
Assay [11] in a line: qHTS profiling of the MIPE4 collection as inhibitors of Plasmodium falciparum (HB3) proliferation (AID 743347).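 Further: plate controls were DMSO vehicle wells for no effect and artemisinin wells for full effect.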 As to conditions: P. falciparum HB3 in erythrocytes, SYBR Green DNA, 72 h; at 28.5 µM (top of the series) unless noted. The gist of the method: as §1
The nature of assay [12]: High-throughput drug toxicity screening in the BPDCN cell line Gen2.2 (AID 1224824).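 Further: cells exposed to compounds for 48 h before reading.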 As to conditions: Gen2.2 BPDCN cells; at 45.8 µM (top of the series) unless noted. The procedure, abridged:
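Gen2.2 cells, 500 per well in phenol red-free RPMI with 10% FBS, exposed to compounds 48 h at 37 C, 5% CO2; viability by CellTiter-Glo luminescence. Percent activity scaled to DMSO (100%) and 9.2 uM bortezomib final (0%).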

A short description of assay [13]: High-throughput drug toxicity screening in the BPDCN cell line Cal-1 (AID 1224825). Conditions: Cal-1 BPDCN cell viability, qHTS; at 45.8 µM (top of the series) unless noted. The gist of the method: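 Viability of the BPDCN line Cal-1 is measured as ATP-based luminescence (CellTiter-Glo) following 48 h incubation with compounds. Percent activity uses DMSO-treated wells as 100% and 9.2 uM bortezomib as 0%.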

The nature of assay [14]: qHTS assay for measurement of the activity of small molecule inhibitors on Zika virus induced Caspase-3 activity in human astrocytoma cells (AID 1224859; active means well fitted curve in the direction sought with a large enough effect; an effect the other way counts as inactive or inconclusive;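 further: plate controls were ZIKV-infected untreated cells for no effect and uninfected cells for full effect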). The procedure, abridged: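 In SNB-19 cells plated at 250 cells/well and grown 16-20 h, compounds were applied 1 h before ZIKV (2 FFU/cell). Six hours later caspase-3/7 luminescence was recorded.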
The nature of assay [15]: qHTS Screen of the MIPE 4.0 Collection Against Ewings Sarcoma (RDES) (AID 1259252; active means well fitted curve in the direction sought with a large enough effect; an effect the other way counts as inactive or inconclusive; further: potency means the concentration at half of the fitted maximal effect; nearly all actives have a fitted effect of over 35% in size). The gist of the method:
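Here, cells in 5% FBS RPMI were exposed for two days (48 h) to compound dilutions added four hours after plating. ATP-based CellTiter-Glo luminescence measured viability, normalized to vehicle and no-cell blanks.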

A short description of assay [16]: qHTS assay for measurement of the activity of small molecule inhibitors on Zika virus induced Caspase-3 activity in human iPSC derived neural progenitor cells (hNPCs) (AID 1224857; active means well fitted curve in the direction sought with a large enough effect; an effect the other way counts as inactive or inconclusive; further: % of control where 0% means no effect; nearly all actives have a fitted effect of over 65% in size). The procedure, abridged:
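Caspase-3/7 induction by a 6-hour ZIKV infection was quantified with a luminescent Caspase-Glo 3/7 reagent incubated 30 minutes at room temperature. Compounds were preincubated with hNPCs for 1 hour; inhibition was calculated against uninfected and infected control wells.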

“And” between values parts separate entries of the source, which are not always exact repeats. Identical values can stand only once. Results filed as inconclusive are left out. The source made the active and inactive calls. Unless noted, how the calls were made is not given here.

Results on 4 compounds are retold here after PubChem BioAssay (NCATS).

T1 sequence (P35557 whole entry, looked up): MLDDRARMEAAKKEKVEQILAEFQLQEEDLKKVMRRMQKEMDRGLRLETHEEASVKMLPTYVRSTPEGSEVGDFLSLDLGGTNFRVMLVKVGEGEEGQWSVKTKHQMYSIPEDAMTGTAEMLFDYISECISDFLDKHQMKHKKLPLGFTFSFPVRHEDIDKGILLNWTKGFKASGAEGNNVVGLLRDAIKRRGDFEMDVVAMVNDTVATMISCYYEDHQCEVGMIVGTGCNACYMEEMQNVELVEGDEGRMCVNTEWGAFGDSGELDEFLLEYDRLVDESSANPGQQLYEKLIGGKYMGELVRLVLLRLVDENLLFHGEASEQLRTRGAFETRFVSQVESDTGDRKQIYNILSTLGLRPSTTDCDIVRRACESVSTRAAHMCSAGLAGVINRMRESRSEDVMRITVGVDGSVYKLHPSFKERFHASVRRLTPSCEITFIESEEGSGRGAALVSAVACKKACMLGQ
T1 sequence (Q14397 whole entry, looked up): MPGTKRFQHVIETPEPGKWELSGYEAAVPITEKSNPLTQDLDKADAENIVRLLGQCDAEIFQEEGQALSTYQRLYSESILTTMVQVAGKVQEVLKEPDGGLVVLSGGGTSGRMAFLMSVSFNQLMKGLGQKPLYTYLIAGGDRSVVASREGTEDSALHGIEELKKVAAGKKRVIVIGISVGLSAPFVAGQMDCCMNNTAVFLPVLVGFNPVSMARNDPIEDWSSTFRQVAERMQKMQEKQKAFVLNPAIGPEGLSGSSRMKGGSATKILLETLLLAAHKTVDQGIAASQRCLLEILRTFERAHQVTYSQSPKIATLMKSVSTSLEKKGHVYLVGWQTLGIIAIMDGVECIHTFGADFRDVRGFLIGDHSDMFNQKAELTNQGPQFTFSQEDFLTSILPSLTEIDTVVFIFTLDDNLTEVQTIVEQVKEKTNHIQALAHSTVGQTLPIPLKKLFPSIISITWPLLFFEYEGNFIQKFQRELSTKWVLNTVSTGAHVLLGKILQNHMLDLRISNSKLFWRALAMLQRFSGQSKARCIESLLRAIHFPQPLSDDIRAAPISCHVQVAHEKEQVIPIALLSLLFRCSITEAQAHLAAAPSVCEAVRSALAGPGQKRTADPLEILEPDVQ

Turning to `O=c1cc(-c2ccc(O)cc2)oc2cc(O)cc(O)c12`, the Potency result in [1], in [7] and in assay [14] was “inactive” each time. The max response in assay [2] was -5.98% (inactive) and -9.88% (inactive); in assay [6], -29.2% (inactive) and -22.7% (inactive). Moreover, the result in [3], in assay [4] and in assay [5] was inactive. In assay [8], this compound returned a parasite growth, % of DMSO control of 7.22%. This compound registered a parasite growth remaining, % of DMSO control (lower = more inhibition) in assay [9] of 42.9%. In assay [10], this compound yielded a parasite growth, % of control (lower = inhibition) of 6.57%. Also, the growth, % of control in assay [11] amounted to 3.14%. In assay [12], the cell viability, % of control (lower = more cytotoxic) came to 8.72%. This compound had a viability (% of control) in assay [13] of 4.48%. Besides, the Potency in assay [15] was 18.7 µM (active).
`CC(C)(C)NC(=O)Nc1cccc(Nc2ncc(F)c(NC(C)(C)CO)n2)c1` had a parasite growth, % of DMSO control in assay [8] of 5.44%. Further, the parasite growth remaining, % of DMSO control (lower = more inhibition) in assay [9] is 7.22%. In assay [10], the parasite growth, % of control (lower = inhibition) worked out at 7.73%. This compound also showed a growth, % of control in assay [11] of 3.88%. In addition, the cell viability, % of control (lower = more cytotoxic) in assay [12] stood at 235%. Further, the viability (% of control) in assay [13] is 45.1%. Besides, the Potency entry in assay [16] was “inactive”.
In the case of `O=C(NOCC(O)CO)c1cc(Br)c(F)c(F)c1Nc1ccc(I)cc1F` (configuration not stated), the parasite growth, % of DMSO control in [8] is 89.4%. In [9], the parasite growth remaining, % of DMSO control (lower = more inhibition) was 87.4%. In addition, the parasite growth, % of control (lower = inhibition) in assay [10] was determined as 100%. In [11], this compound gave a growth, % of control of 77.4%. For the same compound, the cell viability, % of control (lower = more cytotoxic) in assay [12] came to 1.76%. The viability (% of control) in assay [13] was 57.3%. Moreover, the Potency entry in assay [16] is “inactive”.
In the case of `O=C(O)C=Cc1ccc(O)c(O)c1`, the parasite growth, % of DMSO control in assay [8] amounted to 53.1%. The compound further came in with a parasite growth remaining, % of DMSO control (lower = more inhibition) in [9] of 82.5%. This compound also came in with a parasite growth, % of control (lower = inhibition) in [10] of 22.8%. The compound also displayed a growth, % of control in [11] of 64.3%. Moreover, the cell viability, % of control (lower = more cytotoxic) in assay [12] worked out at 21.3%. For the same compound, the viability (% of control) in assay [13] was 8.99%. Besides, the Potency result in assay [14] was “inactive”. In addition, the Potency in assay [15] was 8.33 µM (active).
